Growth data for 13 molecules are collected here from PubChem BioAssay (NCI).

Among the test systems are NCI-H23 lung; NCI-H226 lung; NCI-H322M lung; HOP-62 NSCLC; NCI-H460 lung; HOP-92 NSCLC; NCI-H522 lung; A549/ATCC NSCLC; 786-0 renal; COLO 205 colon.
What all share (experiment): NCI-60 one-dose screen, 48 h (100 = growth as untreated, 0 = no growth, -100 = all killed)
Common to all, as to conditions: 10 µM unless noted

The panel holds about 83,000 compounds, 20% with a hit somewhere; the sample as a whole holds those more often.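 Testing used 96-well plates and a 48-hour single-concentration exposure. Example: -40 means 40% of the starting cells died.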 Values without a mark were called inactive. Calls of active or inactive are those of the source. How the source made its calls: active means growth percent below 10; inactive means the rest.

Turning to `Nc1c(C(=O)Nc2cccc3c2OCCO3)sc2nc3c(cc12)CN(Cc1ccccc1)CC3`, the growth in the experiment on NCI-H23 lung is 85.4%; in the experiment with NCI-H226 lung, 82.5%; in the experiment on NCI-H322M lung, 94.3%; in the experiment with HOP-62 NSCLC it was 72.5%; in the experiment on NCI-H460 lung, 53.4%; in the experiment with HOP-92 NSCLC it was 83.4%. The growth is 29.3% in the experiment on NCI-H522 lung, 79.3% in the experiment on A549/ATCC NSCLC, 87.1% in the experiment on 786-0 renal and 90.9% in the experiment with COLO 205 colon.
For the molecule `CN[C@@]12CC3(C=CC(=O)C=C3)O[C@]1(Cc1ccc(OC)cc1)N(C)C(=O)N2`, the growth in the experiment on NCI-H23 lung was 91%; in the experiment with NCI-H226 lung, 89.4%; in the experiment on NCI-H322M lung, 79.9%; in the experiment on HOP-62 NSCLC, 114%; in the experiment on NCI-H460 lung it was 101%; in the experiment with HOP-92 NSCLC, 94.4%. In addition, the growth with NCI-H522 lung was -23.6% (active); in the experiment with A549/ATCC NSCLC, 74.4%; with 786-0 renal, 84.2%; in the experiment on COLO 205 colon it was 47.3%.
Regarding `c1ccc(Sc2ncnc3ccccc23)cc1`, the growth was 70.2% in the experiment with NCI-H23 lung; 82.2% in the experiment on NCI-H226 lung; 79.9% in the experiment on NCI-H322M lung; 99.4% in the experiment with HOP-62 NSCLC; 89.9% in the experiment with NCI-H460 lung; 48.9% in the experiment on HOP-92 NSCLC. The growth in the experiment on NCI-H522 lung is 82.8%; with A549/ATCC NSCLC, 90.4%; in the experiment with 786-0 renal it was 87.6%; in the experiment on COLO 205 colon, 108%.
As for `CNC(=S)N/N=C/CSC/C=N/NC(=S)NC`, the growth is 85.2% with NCI-H23 lung; 104% in the experiment with NCI-H226 lung; 106% with NCI-H322M lung; 90.5% in the experiment on HOP-62 NSCLC; 70.5% in the experiment on NCI-H460 lung; 101% in the experiment on HOP-92 NSCLC. In addition, the growth was 18.7% in the experiment on NCI-H522 lung, 62.8% with A549/ATCC NSCLC, 96.1% in the experiment on 786-0 renal and 39.1% in the experiment with COLO 205 colon.
For `CC(=O)Nc1ccc2c(c1)c(NC(C)=O)nn2C(=O)Nc1ccc(Cc2ccccc2)cc1`, the growth is 26.8% in the experiment on NCI-H23 lung; 62.7% in the experiment on NCI-H226 lung; 75.1% in the experiment on NCI-H322M lung; 44.3% in the experiment on HOP-62 NSCLC; 76.4% in the experiment on NCI-H460 lung; -42.8% (active) with HOP-92 NSCLC. Also, the growth in the experiment with NCI-H522 lung is 76.3%; in the experiment with A549/ATCC NSCLC, 92.1%; with 786-0 renal it was 67.9%; with COLO 205 colon, 102%.
Consider `O=C(N/N=C/c1ccc(O)cc1O)c1cccnc1`, for which the growth was 45.3% in the experiment on NCI-H23 lung; 70.5% with NCI-H226 lung; 29.9% in the experiment on NCI-H322M lung; 43.2% with HOP-62 NSCLC; 10.9% with NCI-H460 lung; 56.4% with HOP-92 NSCLC. The growth was -6.04% (active) in the experiment with NCI-H522 lung, 46.4% in the experiment on A549/ATCC NSCLC, 37.9% with 786-0 renal and 23.4% in the experiment with COLO 205 colon.
In the case of `CC(C)[C@H]1COC(=O)N1[C@@H]1C(=O)N([C@@H](CCC(=O)N2CCN(C3CCCC3)CC2)C(=O)N[C@@H]2CCCc3ccccc32)[C@@H]1/C=C/c1cccc(Br)c1`, the growth is 64.7% in the experiment with NCI-H23 lung; 74% with NCI-H226 lung; 39.3% in the experiment with NCI-H322M lung; 59.5% with HOP-62 NSCLC; 31.6% in the experiment on NCI-H460 lung; 44.7% in the experiment on HOP-92 NSCLC. Further, the growth in the experiment with NCI-H522 lung was 27.4%; with A549/ATCC NSCLC it was 25.7%; in the experiment with 786-0 renal, 44.3%; in the experiment with COLO 205 colon, 24%.
As for `C#Cc1nc2ccccc2c(=O)[nH]1`, the growth in the experiment with NCI-H23 lung was 29.9%; in the experiment on NCI-H226 lung, -58.8% (active); in the experiment with NCI-H322M lung, 29.5%; in the experiment on HOP-62 NSCLC, -6.19% (active); in the experiment with NCI-H460 lung, 11.1%; in the experiment on HOP-92 NSCLC, -45.8% (active). Besides, the growth in the experiment with NCI-H522 lung is -71.9% (active); in the experiment with A549/ATCC NSCLC it was 4.37% (active); in the experiment on 786-0 renal, -64.7% (active); in the experiment with COLO 205 colon it was -74.3% (active).
Turning to `COc1ccc(/C=C2\CN(C(=O)CCN3CCC(=NO)CC3)C/C(=C\c3ccc(OC)cc3)C2=O)cc1`, the growth in the experiment with NCI-H23 lung was -4.73% (active); in the experiment on NCI-H226 lung, 70%; with NCI-H322M lung, 17.8%; with HOP-62 NSCLC, 44.8%; with NCI-H460 lung, -34.5% (active); in the experiment on HOP-92 NSCLC, 89%. Further, the growth with NCI-H522 lung was -29.7% (active); in the experiment with A549/ATCC NSCLC, 36.5%; with 786-0 renal, -10.3% (active); in the experiment on COLO 205 colon it was -23.7% (active).
Turning to `O=c1[nH]c(-c2ccccn2)nc2sc3c(c12)CCCCC3`, the growth in the experiment on NCI-H23 lung was 56.9%; in the experiment with NCI-H226 lung it was 68.8%; with NCI-H322M lung it was 48.5%; in the experiment on HOP-62 NSCLC, 37.8%; in the experiment on NCI-H460 lung, 18.8%; with HOP-92 NSCLC it was 68.6%. The growth with NCI-H522 lung is 20.8%; with A549/ATCC NSCLC it was 31.7%; in the experiment with 786-0 renal, 60.4%; in the experiment with COLO 205 colon, 28%.
On to `Cc1ccc2c(c1)O/C(=C\c1cccc(OCC(=O)c3ccccc3)c1)C2=O`, for which the growth in the experiment on NCI-H23 lung was 97.4%; in the experiment on NCI-H226 lung, 93.6%; with NCI-H322M lung, 116%; in the experiment on HOP-62 NSCLC, 90.3%; in the experiment on NCI-H460 lung, 107%; in the experiment with HOP-92 NSCLC, 75.2%. Further, the growth with NCI-H522 lung is 70.3%; in the experiment with A549/ATCC NSCLC it was 81.6%; in the experiment with 786-0 renal, 91.1%; with COLO 205 colon, 101%.
Take `CCOC(=O)c1c2c(n3ccc(NC(=O)CCN(CC)CC)cc13)C(=O)c1ncccc1C2=O`: the growth is 0.0285% (active) with NCI-H23 lung; 75.1% in the experiment with NCI-H226 lung; 73.4% in the experiment on NCI-H322M lung; 31.4% in the experiment on HOP-62 NSCLC; -20.4% (active) in the experiment on NCI-H460 lung; 82.1% in the experiment on HOP-92 NSCLC. Also, the growth with NCI-H522 lung was 6.16% (active); with A549/ATCC NSCLC, 36.2%; in the experiment on 786-0 renal, 50.1%; with COLO 205 colon, 54.1%.
As for `O=C(Nc1cccc2c1C(=O)c1cccc(Nc3cccc4c3C(=O)c3cccc(NC(=O)c5ccccc5)c3C4=O)c1C2=O)c1ccccc1`, the growth in the experiment with NCI-H23 lung was 108%; in the experiment with NCI-H226 lung it was 102%; in the experiment with NCI-H322M lung, 112%; in the experiment on HOP-62 NSCLC, 104%; with NCI-H460 lung, 113%; with HOP-92 NSCLC, 90.7%. Besides, the growth in the experiment on NCI-H522 lung was 112%; in the experiment on A549/ATCC NSCLC, 90.1%; with 786-0 renal, 117%; with COLO 205 colon, 117%.
